ClpP mod = qHTS Assay for Activators of ClpP. Potency, µM (titrated, usually from 57.5 µM). AID 651965, 2013. purified B. subtilis ClpP, FRET peptide cleavage, 20 min. 340,000 compounds, 1.9% hits. ATP-dependent Clp protease proteolytic subunit (Bacillus subtilis (strain 168)), P80244; active = well fitted falling curve with a large enough effect; inconclusive = small, poorly fitted or top-dose-only effect; inactive = no such curve, though single readings can be large or run the other way; also: the source files actives as falling curves though it sought activators and does not explain the sign; nearly all actives have a fitted effect of over 65% in size
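Purified B. subtilis ClpP, 10 microg/mL final in Tris/HCl pH8 with KCl, BSA, glycerol and Tween-20, cleaved an Abz/nitrotyrosine-quenched decapeptide. Fluorescence (ex 320, em 430) was read at 0 and 20 min at room temperature. Delta was normalized to 5.8 microM ADEP and DMSO/no-enzyme controls.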
TDP1 cell noCPT = qHTS for Inhibitors of human tyrosyl-DNA phosphodiesterase 1 (TDP1): qHTS in cells in absence of CPT | Potency, µM (doses to about 46.2 µM), hits mostly inhibitors | 420,000 compounds, 15% hits | AID 686978, 2013 | DT40 Tdp1-/- hTDP1 cells, no CPT, ATP luminescence, 48 h; also: nearly all actives have a fitted effect of over 55% in size
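Growth kinetics read by CellTiter-Glo luminescence after ≥48 hr at 37 °C. Cells: DT40 Tdp1-/- stably carrying human TDP1, 400 per well, compound exposure in the absence of CPT (DMSO vehicle).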
DT40 TDP1 CPT = DT40-hTDP1 cell growth loss with CPT | chicken DT40 Tdp1-/-;hTDP1 cells + 20 nM CPT, ATP luminescence, 48 h | Potency, µM (top dose mostly 46.2 µM), usual class: inhibitors | 420,000 compounds, 12% hits; also: nearly all actives have a fitted effect of over 55% in size
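Chicken DT40 Tdp1-/- cells stably complemented with human TDP1 were seeded at 400 cells/well in medium containing 20 nM camptothecin, exposed to pin-transferred compounds, and grown at 37 °C for at least 48 hr. Viability was read as ATP luminescence.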
D3 antag = antagonists of human D3 dopamine receptor | D3R cells, DiscoveRx beta-arrestin luminescence, antagonist mode; hits give low values | 360,000 compounds, 2.5% hits | P35462 | max response, negative = inhibition, %; in the data active = max response below about -50%; inconclusive = no clear call, values can overlap the other calls
Target sequence (P35462 whole entry, looked up): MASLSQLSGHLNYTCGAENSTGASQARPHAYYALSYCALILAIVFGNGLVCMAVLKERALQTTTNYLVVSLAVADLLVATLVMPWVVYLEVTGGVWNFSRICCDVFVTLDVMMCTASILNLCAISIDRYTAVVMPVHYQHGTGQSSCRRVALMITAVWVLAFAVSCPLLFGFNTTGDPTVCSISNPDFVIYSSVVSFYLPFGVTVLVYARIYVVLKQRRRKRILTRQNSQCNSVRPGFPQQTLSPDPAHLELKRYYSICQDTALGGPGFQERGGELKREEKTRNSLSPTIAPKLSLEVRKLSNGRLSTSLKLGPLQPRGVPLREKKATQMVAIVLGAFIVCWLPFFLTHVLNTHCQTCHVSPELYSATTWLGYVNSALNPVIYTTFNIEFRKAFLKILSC
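Cells plated overnight at 1500 cells/well, then exposed to library compounds with dopamine controls for 90 minutes at 37 degrees C. DiscoveRx reagent added for 30–60 minutes at room temperature; luminescence read, quantitative HTS format.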
IL-1B inflam inh = inflammasome signaling inhibition, IL-1 beta readout; THP-1 LPS/ATP IL-1B secretion, AlphaLISA, 16 h; hits give low values; activity change, % at 57.5 µM; 360,000 compounds, 4.7% hits; in the data active = activity change below about -50%; inconclusive = mostly about -30% to -49%
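THP-1 cells pretreated 1 hr with compounds (up to 57.5 uM final), then stimulated with LPS (250 ng/mL final) plus ATP (1.25 mM final); secreted IL-1B measured by AlphaLISA after 16 hr, decreased signal indicating inhibition.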
D3 ag = D3 dopamine receptor (human) agonism. P35462. D3R DiscoveRx beta-arrestin cells, luminescence, 90 min. max activation, %. 410,000 compounds, 0.58% hits; in the data active = max activation above about 30%
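Cells at 1500/well, incubated overnight, then treated with pinned compounds (dopamine as control) for 90 min at 37 degrees C. DiscoveRx reagent added for 30 - 60 minutes at room temperature; luminescence read.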
A number is an active result; . = inactive; ? = inconclusive; / = no result given; ! = not confirmed by another sample. Hits are enriched below; roughly 21% of the tested compounds scored in any of these assays. Unless noted, calls follow the shape of the dose curve; as a rule, active = well fitted inhibition curve with a large enough effect; inconclusive = small, poorly fitted or top-dose-only effect; inactive = flat fitted curve, though single readings scatter.

SMILES	ClpP mod	TDP1 cell noCPT	DT40 TDP1 CPT	D3 antag	IL-1B inflam inh	D3 ag
Cc1noc(C)c1COc1cccc(C(=O)NCCc2c[nH]c3ccccc23)c1	.	20.6µM	13µM	.	.	.
COc1ccccc1C(=O)C1CCCN(C(=O)c2cnn(C(C)C)c2)C1 (centres undefined)	.	.	.	.	.	.
CC(=O)Oc1ccccc1C(=O)Nc1ccccc1C(=O)N1CCCCC1	.	.	.	.	.	.
CCOCCn1c(N2CCCN(C)CC2)nc2ccccc21	/	.	.	/	/	.
Cc1c(NC(=S)NC(NC(=O)C(C)C)C(Cl)(Cl)Cl)c(=O)n(-c2ccccc2)n1C (centres undefined)	.	14.6µM	14.6µM	.	.	.
Cc1ccc2c(CNC3CCCC3)c(C(=O)O)n(Cc3ccc(F)cc3)c2c1	.	.	.	/	/	.
CCc1nc2ccc(C(=O)NCCN3CCOCC3)cn2c1N(CC)CCOC	.	?	?	.	.	.
CN1C(=O)C(O)(CC(=O)c2ccccc2O)c2cc(Br)ccc21 (centres undefined)	.	5.8µM	5.2µM	?	.	.
COc1cc(/C=C/c2ccnc3ccccc23)ccc1N(C)C	.	2.2µM	2µM	/	/	/
COCCNC(=O)C1(C)Cc2c(-c3cccc(C(F)(F)F)c3)ccnc2O1 (centres undefined)	.	9.2µM	9.2µM	.	.	.
O=C(NCc1ccccc1)NCc1cccs1	/	.	.	.	.	.
COc1ccccc1Nc1nc(C)c(C(=O)Nc2ccccc2)s1	/	?	15µM	.	-53	.
CC(C)(C)c1ccc(OCC(=O)NNC(=O)c2cccnc2)cc1	/	.	.	.	.	.
Cc1cc(O)ccc1NC(=S)NC(=O)c1cncc(Br)c1	.	16µM	15µM	.	.	.
O=C(NCc1ccc2c(c1)OCO2)OCc1ccccc1	.	.	.	.	?	.
COCCNC(=O)CSc1nc(-c2ccc(C)cc2)[nH]c1-c1ccc(OC)cc1	?	?	?	/	/	.
CCCCCCN1CCN(C2CN(C3CCCCC3)S(=O)(=O)C2)CC1 (centres undefined)	.	?	16µM	-117	.	.
Cc1cc(C)c2oc(-c3ccc(C)c(NC(=O)/C=C/c4ccco4)c3)nc2c1	.	?	?	/	/	.
CC1CCN(S(=O)(=O)c2ccc3c(c2)C(Cl)(Cl)C(=O)N3)CC1	.	16µM	10µM	-70	.	.
CCOc1ccc(-n2c(-c3ccc(OC)cc3)cc3c2CC(C)(C)CC3=O)cc1	.	?	?	/	/	.
O=C(Nc1cccc(S(=O)(=O)N2CCCCC2)c1)c1ccc(OCC2CCCO2)cc1 (centres undefined)	.	16.4µM	20.6µM	.	.	.
Cc1ccc2c(c1)c1c(n2CC(O)Cn2c(C)nc3ccccc32)/C(=N\O)CCC1 (centres undefined)	.	23.1µM	23.1µM	.	.	.
C=C(C)CC1(NC(C)c2ccccc2)CCCCC1 (centres undefined)	.	?	23µM	.	.	.
CC1C(=O)N(Cc2ccc([N+](=O)[O-])cc2)c2ccccc2N1C(=O)c1c(F)cccc1F (centres undefined)	.	16µM	?	.	?	.
CC1=CC(C)[C@H](/C=N/n2c(=O)[nH]c3c([nH]c4ccc(C)cc43)c2=O)C(C)C1 (some centres undefined)	.	13µM	8.2µM	?	.	.
CCS(=O)(=O)N1CCN(c2ncnc3sc(C)c(C)c23)CC1	/	?	.	.	.	.
CCc1nn(CC(=O)N(C)C2CCCCC2)c(=O)c2cc3cc(C)ccc3n12	.	?	?	.	.	.
CN(CC(=O)Nc1cc(S(=O)(=O)N2CCCCCC2)ccc1Cl)Cc1ccc2c(c1)OCO2	.	?	16µM	-54	.	.

From PubChem BioAssay
